Test results published in PubChem BioAssay AID1851 (National Center for Advancing Translational Sciences (NCATS), 2009).
Where “and” joins values, the source holds several entries; their conditions need not be identical. Equal values may be shown once. The whole screen tested about 16,000 compounds, of which about 5,800 (36%) were called active. Inconclusive results (about 23%) are left out. The call rests on the fitted dose curve; in most records, active means well fitted curve in the direction sought with a large enough effect; inconclusive means small, poorly fitted or top-dose-only effect, or effect the other way; inactive means no such curve, though single readings can be large or run the other way. The list shows a part of the results.

Biological target: Cytochrome P450 2C19 (Homo sapiens) (UniProt P33261)
Assay: Cytochrome panel assay with activity outcomes
Conditions: recombinant CYP, pro-luciferin dealkylation, luminescence, p450-cyp2c19; series mostly up to 57.1 µM; activity, negative = inhibition: at the top concentration
On the % scale 0 is the no-effect control and ±100 the full control effect.

Sequence of Cytochrome P450 2C19 (Homo sapiens) (P33261 whole entry, looked up): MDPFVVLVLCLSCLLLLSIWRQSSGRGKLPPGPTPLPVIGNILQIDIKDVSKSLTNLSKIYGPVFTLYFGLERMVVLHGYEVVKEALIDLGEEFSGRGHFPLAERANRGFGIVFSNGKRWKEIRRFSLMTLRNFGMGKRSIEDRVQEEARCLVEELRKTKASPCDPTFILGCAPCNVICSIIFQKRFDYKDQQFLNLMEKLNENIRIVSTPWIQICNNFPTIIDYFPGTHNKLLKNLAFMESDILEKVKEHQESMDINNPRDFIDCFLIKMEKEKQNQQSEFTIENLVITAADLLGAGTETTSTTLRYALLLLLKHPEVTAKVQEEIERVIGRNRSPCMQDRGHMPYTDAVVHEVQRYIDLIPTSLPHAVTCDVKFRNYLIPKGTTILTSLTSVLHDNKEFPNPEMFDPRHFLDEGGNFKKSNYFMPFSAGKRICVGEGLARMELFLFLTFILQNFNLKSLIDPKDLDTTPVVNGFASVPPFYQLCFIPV

AC50, active:
S=C(CSc1ccccc1)Nc1cccc2ccccc12 0.794 µM, Cc1cc(C)n(C(=O)c2cc3ccccc3c(=O)o2)n1 1.58 µM, O=C(N/N=C/c1cccc(OCc2ccccc2)c1)c1cccs1 5.01 µM, COc1ccc(Oc2c(C=O)c3ccccc3n2C)cc1 2.82 µM, CCCC(=O)NCCc1c2n(c3ccc(OC)cc13)Cc1ccccc1-2 0.398 µM, COc1ccc(CCn2c(=N)c(C(=O)NCc3ccco3)cc3c(=O)n4ccccc4nc32)cc1 11.2 µM, Cc1nn(C(C)C(=O)N2CCc3ccccc32)c(C)c1[N+](=O)[O-] (stereo not given) 11.2 µM, CCOC(=O)c1c2ccc(OCC(=O)N/N=C/c3ccc(Cl)cc3)cc2n2ccccc12 2.51 µM, CCn1c(SCC(=O)N/N=C/C=C\c2ccccc2[N+](=O)[O-])nnc1-c1ccccc1 14.1 µM, COc1ccc(CCC(C)NC2C3CC4CC(C3)CC2C4)cc1 (stereo not given) 25.1 µM, Cc1noc(C)c1-c1nccc(NC2CC2)n1 10 µM, C/C(=N/NC(=O)c1cccs1)c1ccc(NC(=O)COc2ccc(Cl)cc2Cl)cc1 14.1 µM, Oc1ccc2ccccc2c1Cc1c(O)ccc2ccccc12 0.316 µM, CN(C)c1ccc(-c2cncnc2NCc2ccccc2)cc1 0.398 µM, COc1cccc(Cn2c(=O)c(CCc3ccccc3)nc3cnc(N(C)C)nc32)c1 0.794 µM, COc1ccc(NC(=O)CC2C(=O)N(c3cccc(OC)c3)C(=O)N2C2CCCCC2)cc1 (stereo not given) 8.91 µM, Cn1cc([N+](=O)[O-])c(C(=O)Nc2cc(Oc3cccnc3)cc([N+](=O)[O-])c2)n1 7.94 µM, Clc1ccc(Cn2c(CN3CCCC3)nc3ccccc32)cc1 0.2 µM, O=C1/C(=C\c2ccccn2)SC(=S)N1Nc1ncc(C(F)(F)F)cc1Cl 7.94 µM, COc1ccc(Cn2c(SCc3ccccc3C)nc3cc(OC)c(OC)cc3c2=N)cc1 20 µM, CC(=O)CSc1nnc(Cc2ccc([N+](=O)[O-])cc2)o1 7.08 µM, CCN(CC)S(=O)(=O)c1ccc(OC)c(NC(=O)CSc2ccccc2)c1 11.2 µM, O=C(CN(c1ccccc1)S(=O)(=O)c1ccccc1)NCCSCc1ccco1 8.91 µM, COc1ccc(C(=O)C(OC(=O)CNC(=O)c2ccco2)c2ccccc2)cc1 (stereo not given) 10 µM, Cc1ccc(C(=O)N/C(=C\c2ccc(Br)cc2)c2nc(=S)[nH][nH]2)cc1 11.2 µM, Clc1cccc(Cl)c1CSc1nnc(/C=C/c2ccccc2)o1 10 µM, CC(C)c1cc(C(F)(F)F)nc(NNc2nc(C(C)C)cc(C(F)(F)F)n2)n1 2.51 µM, CC#C[C@]1(O)CC[C@H]2[C@@H]3CCC4=CC(=O)CCC4=C3[C@H](c3ccc(N(C)C)cc3)C[C@@]21C 7.94 µM, O=C(N[C@@H](c1ccccc1)[C@@H]1C[C@H]1C(=O)NCc1ccccn1)OCc1ccccc1 7.94 µM, CN1CCN(c2ncncc2-c2ccccc2C(F)(F)F)CC1 15.8 µM, O=c1cc(N2CCN(c3cccc(Cl)c3)CC2)[nH]c(=O)n1C1CCCCC1 2.51 µM, COC(=O)c1[nH]c2ccc(Br)cc2c1NC(=O)CN1CCN(C2CCCCC2)CC1 15.8 µM, CO[C@@H]1COC(=O)C/C=C\[C@H](C)COC(=O)[C@H](Cc2ccccc2)NC(=O)C/C=C\[C@H]1C 2.51 µM, CN(Cc1ccco1)c1ncncc1-c1ccccc1Cl 0.794 µM, COc1ccc(NC(=O)CSc2nncn2C)c([N+](=O)[O-])c1 31.6 µM, O=[N+]([O-])c1ccc2nc(-c3ccccc3)n(OCc3ccc(Cl)cc3)c2c1 1.58 µM, Cc1nn(C)c(Cl)c1NC(=O)OCc1ccc(F)cc1 7.08 µM, Cc1cnc(CNc2ncnc3ccc(-c4ccccc4C)cc23)cn1 15.8 µM, COc1cc2c(C(=O)N3CCN(C)CC3)c(C)n(-c3ccccc3)c2cc1Br 28.2 µM, CC(=O)Nc1ccc(N2CCCCC2)c(C(=O)Nc2cccc(C)c2)c1 20 µM

AC50, inactive:
CC1(C)OC(C(N)=O)C(C(N)=O)O1 (stereo not given), O=C(NC(=S)Nc1ccc(C(=O)N2CCOCC2)cc1)c1ccc([N+](=O)[O-])cc1, O=C1C2C3C=CC(C3)C2C(=O)N1c1ncn[nH]1 (stereo not given)

activity, negative = inhibition, inactive:
O=C(O)CN(CCN(CC(=O)O)CC(=O)O)CC(=O)O.[Mn] -2.62% [at 11.4 µM], Nn1nnc2ccccc21 -11.1%, C[C@@H](N=C(N)N)C(=O)O 36.5% [at 11.4 µM], c1ccc(CCNc2ccccn2)nc1 10.5% [at 11.4 µM], Cc1ccc(S(=O)(=O)N[C@H](C(=O)N2CCC(C(=O)NCC(=O)O)CC2)C(C)C)cc1 -10.1%, CCOc1cc(/C=C2\N=C(C)OC2=O)cc(Br)c1OCC(=O)OC -28.7%, CC(=O)N1CCC(=O)N(C(C)C)c2ccccc21 -13.2%, CCC(=S)/C=C1\Sc2ccccc2N1CCCS(=O)(=O)O 31%, O=C(O)/C=C\C(=O)Nc1cccc2c1-c1ccccc1C2=O 28.6% [at 11.4 µM], CN1CCCN(C2C3CC4CC(C3)CC2C4)CC1 (stereo not given) -11.6%, Cc1ncc([N+](=O)[O-])n1CCO 5.25% [at 25.6 µM], CCOC(=O)N/N=C1/C[C@@H](O)[C@@H](O)[C@@H]2[C@@H]3C(=O)N(C(C)(C)C)C(=O)[C@H]3CC[C@H]12 1.59% [at 11.4 µM], C=CC[C@@H]1C=C[C@H](O/N=C\[C@@H](C)[C@H](OCc2ccccc2)C(C)C)[C@H](CO)O1 -27.4% [at 11.4 µM], C=CC1=C(C)C2=Cc3c(C=C)c(C)c4[n]3[Sn+2][n]3c(c(C)c(CCC(=O)O)c3=CC3=NC(=C4)C(C)=C3CCC(=O)O)=CC1=N2 -26%, O=C(c1cnccn1)N1CCC2(CCN(Cc3nccs3)CC2)CC1 21.5%, Nc1ccccc1CCCC(=O)O -13.9% [at 11.4 µM], CC[C@@]12CCCN3CCc4c(n(c5ccccc45)C(=O)C1)[C@H]32 -19.6% [at 11.4 µM], COC(=O)C1=C(C)NC(=O)NC1c1ccsc1 (stereo not given) -26.2%, Nc1nc2c(c(=O)[nH]1)CN(c1ccc(S(N)(=O)=O)cc1)CN2 24.4% [at 11.4 µM], O=C(O)CSCCc1ccccc1 6.64% [at 11.4 µM], Cc1cc2c(nc1C)CCCN2C[C@H](O)CN1CCCc2nc(-c3ccc(Br)cc3)ccc21 -41.3% [at 11.4 µM] and -36.7% [at 11.4 µM], CC(=O)C1C(c2ccccc2OC(F)F)NC(=O)NC1(O)C(F)(F)F (stereo not given) -20.9%, N#Cc1c(-c2ccccc2)no[n+]1[O-] -4.21%, CCCCN(Cc1ccccc1)C(=O)c1cnc2n(c1=O)CCS2 8.84%, O=C(CN1C(=O)C2C3C=CC(C3)C2C1=O)Nc1ccc(C(=O)O)cc1 (stereo not given) 7.63%, COc1ccc(N2C(N)=NC(N)=NC2(C)C)cc1 -8.58%, C#CCSc1nnc(-c2sc3ccccc3c2Cl)o1 -28.6%, CN(C)CN1C(=O)S/C(=C2/C(=O)N(CN(C)C)c3ccccc32)C1=O 21.4% [at 11.4 µM], O=C(O)c1cc2cc(OCc3ccccc3)ccc2[nH]1 -19.8%, Cc1nn(CC(=O)NCCN2CCOCC2)c(C)c1[N+](=O)[O-] 7.17%, Cn1cccc1C(=O)N1CCC2(CC1)CN(C(=O)Nc1ccccc1)C2 -10.7%, Cc1cccc(N/C(N)=N/c2nc(C)cc(C)n2)c1 -35.4%, NC(=O)NC(=O)Nc1ccccc1Cl -12.5%, CN(CCC(=O)O)S(=O)(=O)c1ccccc1 -21.5% [at 11.4 µM], CC(=O)OC[C@@H]1O[C@H](CCO/N=C(\C)CCN2CCCc3nc(C)c(C)cc32)C=C[C@@H]1OC(C)=O 38.8% [at 11.4 µM], CCOC(=O)CC1NC(=O)c2ccccc21 (stereo not given) -29.3%, CC(=O)NCCNc1ncnc2ccc(-c3c(C)noc3C)cc12 -43.7%, CS(=O)(=O)Nc1cccc(-c2nc(N3CCNCC3)c3ccccc3n2)c1 -31.6%, COCC(=O)N1CCC2(CCCN(Cc3ccccc3)C2)CC1 22.8%, C/C(=N\Nc1nc(N)cc(Cl)n1)c1cccc([N+](=O)[O-])c1 2.88%, CN(C(=O)Cn1nnc(-c2cccc(C(F)(F)F)c2)n1)C1CCCCC1 7.73%, CC(=O)Nc1cccc(N2C(=O)CCC2=O)c1 -11.5%, CO[C@H]1C[C@@H]2C[C@H](O)C[C@@H](CC(=O)O[C@@H](/C=C\CC(C)C)C[C@@H]3CC[C@H](C)[C@@H](C1)O3)O2 2.79% [at 11.4 µM], Cc1nnc(SCC(=O)N2CC(=O)Nc3ccccc32)n1Cc1ccccc1 1.13%, COCCN(CCOC)S(=O)(=O)c1ccc(C(=O)Nc2nc(C)c(C(C)=O)s2)cc1 -35.5%, Cc1ccc(/C=N/NC(=O)CSc2nc3nc(C)cc(C)n3n2)cc1 -39.3%, CCOc1cc(CN2CCN(c3ccc(C(C)=O)cc3)CC2)ccc1OC -19.8%
